PHOSPHO1 block: inhibitors of human PHOSPHO1 phosphatase; AID 1565; Q8TCT1; 290,000 compounds, 1.1% hits; inhibition, % at 13.3 µM; recombinant PHOSPHO1, absorbance phosphatase assay; in the data active = inhibition above about 60%
PABP1 MLLE inh: blocks PAM2 peptide binding to the PABP1 MLLE domain; P11940; GST-MLLE / FITC-PAM2 fluorescence polarization; inhibition, % at 20 µM; 360,000 compounds, 0.36% hits; AID 588489; in the data active = inhibition above about 35%, passing the limit was not always enough;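 also: plate controls were DMSO wells with GST-MLLE for no effect and wells lacking GST-MLLE protein for full effect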
Target sequence (P11940 whole entry, looked up, the tested form may be a part): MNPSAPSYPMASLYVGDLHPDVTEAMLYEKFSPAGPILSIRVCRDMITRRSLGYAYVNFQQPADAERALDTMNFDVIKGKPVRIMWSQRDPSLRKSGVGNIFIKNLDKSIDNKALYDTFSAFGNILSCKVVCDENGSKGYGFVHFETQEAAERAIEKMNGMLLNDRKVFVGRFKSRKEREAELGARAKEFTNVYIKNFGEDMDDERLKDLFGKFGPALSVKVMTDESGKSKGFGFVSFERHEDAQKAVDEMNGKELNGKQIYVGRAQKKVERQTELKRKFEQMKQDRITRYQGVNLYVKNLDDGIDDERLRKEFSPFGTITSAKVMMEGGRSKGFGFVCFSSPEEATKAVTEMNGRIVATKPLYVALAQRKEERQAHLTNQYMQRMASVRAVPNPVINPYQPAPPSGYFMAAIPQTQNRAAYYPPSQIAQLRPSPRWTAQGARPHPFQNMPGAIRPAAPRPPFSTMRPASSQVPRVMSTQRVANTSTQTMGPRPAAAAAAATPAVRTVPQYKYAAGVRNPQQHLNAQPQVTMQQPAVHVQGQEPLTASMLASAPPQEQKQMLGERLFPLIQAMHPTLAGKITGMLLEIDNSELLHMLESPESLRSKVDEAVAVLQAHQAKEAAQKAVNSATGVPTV
eIF4H inh: inhibitors of RNA binding by human eIF4H | eIF4H fluorescence polarization binding assay | Q15056 | inhibition, % at 35 µM | 290,000 compounds, 0.94% hits;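 also: calls also rest on retests at 20 µM and on dose response follow-up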
PABP polyA inh: PABP-poly(A) binding inhibition; P11940; PABP-poly(A) RNA binding, fluorescence polarization; inhibition, % at 35 µM; 290,000 compounds, 1% hits; AID 2014;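 also: calls also rest on retests at 20 µM and on dose response follow-up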
CRFR2-BP antag: antagonists of CRF-binding protein/CRF-R2 receptor complex; inhibition, % at 11.8 µM; 350,000 compounds, 0.59% hits; HEK293 CRF-R2/CRF-BP, CRF-induced calcium fluorescence; AID 588475;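 active = inhibition of the ligand-induced calcium signal above about 50% at the single tested concentration, limit read from the data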
* = called active by the depositor; ? = inconclusive; / = no result given; + = active, no number. Compounds with a hit are over-represented: about 2.6% of the library has one in this group of screens. Unless noted, no rule for the calls is given here.

SMILES	PHOSPHO1 block	PABP1 MLLE inh	eIF4H inh	PABP polyA inh	CRFR2-BP antag
O=C1/C(=C\c2cccc([N+](=O)[O-])c2O)SC(=S)N1Cc1ccccc1	31	9	-1	17	77*
O=c1c2ccccc2n2c(-c3ccc(F)cc3)nnc2n1Cc1ccccc1	-25	-15	53*	+	-4
COCCn1c(SCC(=O)Nc2cc(C)cc(C)c2)nc2ccccc2c1=O	44	6	-4	0	-3
Cc1ccc(-c2nnc(SCc3ccc(C#N)cc3)n2Cc2ccco2)cc1	100*	-54	-9	-12	6
CC(=O)c1cccc(S(=O)(=O)NC2CC2)c1	-6	35	0	3	10
Cc1cc(N2CCCC2)c(F)cc1/C=C\[N+](=O)[O-]	1	-113	58	0.6*	-74
CC1CSc2nc3sc4c(c3c(=O)n21)CCCC4 (centres undefined)	67*	-30	-2	3	-24
O=C(/C=C/c1cccc([N+](=O)[O-])c1)Nc1ccc(NC(=O)c2cccs2)cc1	-11	7	24	50*	-5
Oc1ccc(/C=N/Nc2cc(N3CCOCC3)nc(N3CCOCC3)n2)cc1	/	12	/	/	-3
Nc1ccc(C(=O)O)cc1[N+](=O)[O-]	36	15	1	1	1
c1ccn2cc(-c3ccc4c(c3)OCO4)cc2c1	4	-10	64*	46	-2
C/C(=N\NC(=S)Nc1cccc(C)c1)c1cc2ccccc2o1	-183	43*	7	4	-22
CCC1=NN(C(=O)C(=O)Nc2ccc(OC)cc2)C(O)(C(F)(F)F)C1 (centres undefined)	72*	-55	-1	5	2
O=C(NCC(=O)N(Cc1ccccc1)C(C(=O)NC1CCCC1)c1cccnc1)c1ccco1 (centres undefined)	199*	6	-8	6	-2
CC(=O)N(Cc1cccnc1)c1cccc(-c2nc3ccccc3s2)c1	66*	-8	0	0	-3
O=C1/C(=C/c2ccco2)Oc2c1ccc(O)c2CN1CCCCC1	29	70	100	0	-19
CCOP(=O)(NC(c1ccccc1)c1nc2ccccc2[nH]c1=O)OCC (centres undefined)	61*	7	-11	-16	-9
Cc1ccccc1OC(C)C(=O)N1CCC(Cc2ccccc2)CC1 (centres undefined)	68*	-5	3	-6	-13
CCN(CC)S(=O)(=O)c1ccc(Cl)c(NC(=O)c2cc(Cl)cc(Cl)c2)c1	-2	7	-4	-6	53*
CC(=O)C1=C(C)NC(SCC(=O)c2ccc(-c3ccccc3)cc2)=C(C#N)C1c1cccnc1 (centres undefined)	53	/	17	18	/
O=C(CCC1N=C2c3ccccc3N=C(SCc3ccccc3Cl)N2C1=O)NCc1ccco1 (centres undefined)	42	1	-10	3	-9
Cc1ccc(S(=O)(=O)N(C)c2ccc(C(=O)NCc3ccccn3)cc2)cc1	37	-3	-3	-10	-11
CSc1nsc(NN)n1	/	42*	/	/	3
CC(C)(C)Cc1c(-c2ccc(F)cc2)nc2ccc(Cl)cn12	/	12	/	/	6
O=C(O)c1ccccc1C(=O)Nc1n[nH]c(=S)s1	99*	6	-2	3	-8
SMILES	PHOSPHO1 block	PABP1 MLLE inh	eIF4H inh	PABP polyA inh	CRFR2-BP antag
CCCCN(C(=O)c1cccc(S(=O)(=O)N(CC)c2ccccc2)c1)c1c(N)n(CCCC)c(=O)[nH]c1=O	/	-45	/	/	4
CC(=O)N1CC2(CC(c3ccccc3C(F)(F)F)=NO2)CN1c1ccc(Cl)cc1 (centres undefined)	/	4	/	/	-6
CC1CCC(O)(C(C(=O)O)c2ccccc2)CC1 (centres undefined)	/	8	/	/	-15
CCOC(=O)C1CCN(S(=O)(=O)c2cccc(-c3cn4cc(Cl)ccc4n3)c2)CC1	97*	10	-1	-9	10
CC(C)[C@H](NC(=O)[C@@H]1Cc2ccccc2CN1)C(=O)NC1CCCCC1	32	-1	-16	-1	-1
Cc1ccc(Cl)cc1NC(=O)CNC(=O)N1CC(=O)Nc2ccccc21	80*	-10	6	2	-8
Cc1ccc(-n2c(-c3cnccn3)n[nH]c2=S)c(Br)c1	-109	-32	-7	-6	32
Cc1cc2nc(C3CCCCC3)c(Cc3ccccc3)n2c(C)c1Br	/	-17	/	/	/
O=C(NCc1ccccc1)c1cc(C2CCCN(C(=O)c3ccccc3)C2)on1 (centres undefined)	/	-13	/	/	/
N/C(=N\OC(=O)COc1ccc(Br)cc1)c1ccncc1	-2	-3	5	2	59*
O=C(NC(C(=O)O)c1ccccc1)c1ccccc1 (centres undefined)	6	0	-8	11	-10

Screens deposited in PubChem by Sanford-Burnham Center for Chemical Genomics.
